The target of assay [1] is Peroxisome proliferator-activated receptor delta (Homo sapiens) (UniProt Q03181). Description: qHTS assay to identify small molecule agonists of the peroxisome proliferator-activated receptor delta (PPARd) signaling pathway (AID 743212). Summed up:
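Read-out: beta-lactamase FRET fluorescence after 2 h room-temperature incubation with LiveBLAzer B/G substrate. Cells were HEK293H carrying a UAS-bla reporter for PPARd, treated at 37 C with DMSO-dissolved compounds.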

Assay [2] is described as follows: qHTS assay to identify small molecule antagonists of the peroxisome proliferator-activated receptor delta (PPARd) signaling pathway - cell viability counter screen (AID 743213; active = well fitted curve in the direction sought with a large enough effect in the repeat runs; an effect the other way counts as inactive or inconclusive; also: nearly all actives have a fitted effect of over 50% in size). A digest of the protocol:
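HEK293H PPARd UAS-bla cells, 5 h pre-incubation, compound + L165041 300 nM final, 17 h 37 C; B/G FRET substrate 2 h RT; then CellTiter-Glo 30 min RT, luminescence.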
In general terms: qHTS replaces the single test concentration by a dilution series.

Assay [3] deals with Peroxisome proliferator-activated receptor delta (Homo sapiens) (UniProt Q03181). The assay is described as follows: qHTS assay to identify small molecule antagonists of the peroxisome proliferator-activated receptor delta (PPARd) signaling pathway (AID 743215; active = well fitted inhibition curve with a large enough effect in the signal ratio in the repeat runs, not every such curve was filed as active; the % refers to the signal ratio;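 also: cells stimulated with agonist L165041 at 300 nM final during compound exposure; series mostly up to about 62 µM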). Summed up: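 Agonist L165041 (300 nM final) added with compound to PPARd-bla HEK293H UAS-bla reporter cells; 17 h incubation at 37 C. Read-out: LiveBLAzer FRET substrate, 2 h at room temperature, fluorescence intensity.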
Chain of Peroxisome proliferator-activated receptor delta (Homo sapiens) (Q03181 whole entry, looked up): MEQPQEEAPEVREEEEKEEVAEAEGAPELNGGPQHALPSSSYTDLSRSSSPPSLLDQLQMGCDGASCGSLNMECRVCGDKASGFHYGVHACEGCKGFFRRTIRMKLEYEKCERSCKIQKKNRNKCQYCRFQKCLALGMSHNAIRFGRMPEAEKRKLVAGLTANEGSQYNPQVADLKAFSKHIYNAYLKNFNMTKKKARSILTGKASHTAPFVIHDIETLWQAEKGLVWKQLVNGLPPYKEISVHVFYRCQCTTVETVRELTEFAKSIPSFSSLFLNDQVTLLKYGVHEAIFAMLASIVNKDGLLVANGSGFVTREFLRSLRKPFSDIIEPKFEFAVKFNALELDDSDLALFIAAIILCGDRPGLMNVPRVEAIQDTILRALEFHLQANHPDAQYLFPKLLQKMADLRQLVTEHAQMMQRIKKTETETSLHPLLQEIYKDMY

The target in assay [4] is Bile acid receptor (Homo sapiens) (UniProt Q96RI1). The assay is described as follows: qHTS assay to identify small molecule antagonists of the farnesoid-X-receptor (FXR) signaling pathway (AID 743217; active = well fitted inhibition curve with a large enough effect in the signal ratio in the repeat runs, not every such curve was filed as active; the % refers to the signal ratio). A digest of the protocol:
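Antagonist mode: chenodeoxycholic acid at 50 uM final stimulates a UAS-driven beta-lactamase reporter in HEK 293T FXR-bla cells during 16 h, 37C compound exposure. Read-out is FRET substrate fluorescence after 2 h at room temperature.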

Assay [5] in a line: qHTS assay to identify small molecule agonists of the farnesoid-X-receptor (FXR) signaling pathway - cell viability counter screen (AID 743218; active = well fitted curve in the direction sought with a large enough effect in the repeat runs; an effect the other way counts as inactive or inconclusive; also: nearly all actives have a fitted effect of over 45% in size). Summed up: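 Viability counter screen in the same wells: CellTiter-Glo luminescence, 30 min room-temperature incubation, measured after the beta-lactamase read. Cells were GeneBLAzer FXR-UAS-bla HEK 293T, compound-treated 16 h at 37C.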

The target of assay [6] is Bile acid receptor (Homo sapiens) (UniProt Q96RI1). Description: qHTS assay to identify small molecule agonists of the farnesoid-X-receptor (FXR) signaling pathway (AID 743220; active = well fitted activation curve with a large enough effect in the signal ratio in the repeat runs, not every such curve was filed as active; the % refers to the signal ratio). A digest of the protocol:
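FXR-UAS-bla HEK 293T cells carrying a UAS-driven beta-lactamase reporter were plated for 5 h at 37C/5% CO2, then exposed to DMSO-dissolved Tox21 10K compounds for 16 h at 37C. A LiveBLAzer B/G FRET substrate was loaded for 2 h at room temperature before fluorescence reading.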

Assay [7] is described as follows: qHTS assay to identify small molecule antagonists of the farnesoid-X-receptor (FXR) signaling pathway - cell viability counter screen (AID 743221; active = well fitted cell-killing curve with a large enough effect in the repeat runs, not every such curve was filed as active; also: nearly all actives have a fitted effect of over 50% in size). A digest of the protocol: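 Quantitative HTS of the Tox21 10K library run in parallel with the beta-lactamase reporter read. HEK 293T cells carrying a UAS-driven bla reporter got compound and 50 uM CDCA (final) for 16 h; ATP-based luminescence followed.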

The target in assay [8] is Vitamin D3 receptor (Homo sapiens) (UniProt P11473). The assay is described as follows: qHTS assay to identify small molecule agonists of the vitamin D receptor (VDR) signaling pathway (AID 743222). A digest of the protocol: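 Agonist mode, beta-lactamase reporter: fluorescence from LiveBLAzer B/G FRET substrate (2 h, room temperature) read after 16 h compound treatment at 37 C of VDR-bla cells, which were pre-incubated 4 h after seeding.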
Chain of Vitamin D3 receptor (Homo sapiens) (P11473 whole entry, looked up): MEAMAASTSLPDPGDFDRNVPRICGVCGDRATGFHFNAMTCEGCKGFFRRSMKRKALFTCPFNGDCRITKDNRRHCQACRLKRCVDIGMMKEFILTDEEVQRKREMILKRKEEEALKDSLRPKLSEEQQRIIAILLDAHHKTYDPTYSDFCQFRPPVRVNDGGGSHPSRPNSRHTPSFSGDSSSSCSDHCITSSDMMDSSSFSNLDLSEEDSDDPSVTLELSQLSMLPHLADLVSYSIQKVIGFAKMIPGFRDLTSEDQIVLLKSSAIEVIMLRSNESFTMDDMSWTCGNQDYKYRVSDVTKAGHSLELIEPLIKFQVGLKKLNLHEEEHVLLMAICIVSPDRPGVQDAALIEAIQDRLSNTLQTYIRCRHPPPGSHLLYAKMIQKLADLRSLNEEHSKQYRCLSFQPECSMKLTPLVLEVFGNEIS

For assay [9] the target is unchanged. The assay is described as follows: qHTS assay to identify small molecule antagonists of the vitamin D receptor (VDR) signaling pathway (AID 743223; active = well fitted inhibition curve with a large enough effect in the signal ratio in the repeat runs, not every such curve was filed as active; the % refers to the signal ratio). Summed up: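 Fluorescence from LiveBLAzer B/G FRET substrate, read after 2 h at room temperature, reflects beta-lactamase reporter activity in VDR-bla cells treated 16 h at 37C with compounds and agonist 1alpha,25-dihydroxyvitamin D3 (3 nM final).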

Assay [10] can be described thus: qHTS assay to identify small molecule agonists of the vitamin D receptor (VDR) signaling pathway - cell viability counter screen (AID 743224; active = well fitted curve in the direction sought with a large enough effect in the repeat runs; an effect the other way counts as inactive or inconclusive; also: series mostly up to about 63 µM; nearly all actives have a fitted effect of over 50% in size). Summed up: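 Counter screen run in the same wells as the VDR-bla reporter assay: CellTiter-Glo luminescence, 30 min at room temperature, after 16 h compound treatment at 37C of cells pre-plated for 4 h.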
The nature of assay [11]: qHTS assay to identify small molecule agonists of the NFkB signaling pathway - cell viability counter screen (AID 1159515). Also: series mostly up to about 61 µM; nearly all actives have a fitted effect of over 55% in size. Summed up: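 Read by CellTiter-Glo luminescence (30 min, room temperature) in the wells also used for the beta-lactamase FRET read. ME-180 NFkB-bla cells at 2,000 per well were plated overnight, then exposed to compound for 5 hr at 37 C.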
Assay [12] can be described thus: qHTS assay to identify small molecule agonists of the endoplasmic reticulum stress response signaling pathway (AID 1159516; active = well fitted activation curve with a large enough effect in the signal ratio in the repeat runs, not every such curve was filed as active; the % refers to the signal ratio). A digest of the protocol:
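Ratiometric FRET readout (405 nm excitation; 460 and 530 nm emission) of a beta-lactamase gene driven by the ER stress response element, after 2 hr substrate loading. HeLa ESRE-bla cells were seeded overnight and treated with compounds for only 5 hr at 37 C.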

Assay [13] can be described thus: qHTS assay to identify small molecule agonists of the endoplasmic reticulum stress response signaling pathway - cell viability counter screen (AID 1159517). Also: series mostly up to about 61 µM; nearly all actives have a fitted effect of over 50% in size. Summed up: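 Steps: seed 1,500 ESRE-bla HeLa cells per well; incubate overnight at 37 C, 5% CO2; add compounds in DMSO for 5 hr; run FRET substrate 2 hr RT; add CellTiter-Glo, wait 30 min, read luminescence.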

Assay [14] in a line: qHTS assay to identify small molecule antagonists of the retinoid-related orphan receptor gamma (ROR-gamma) signaling pathway - cell viability counter screen (AID 1159520; active = well fitted curve in the direction sought with a large enough effect in the repeat runs; an effect the other way counts as inactive or inconclusive; also: nearly all actives have a fitted effect of over 50% in size). Summed up: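 Tet-on ROR gamma CHO cells were given compounds for 2 hr, then doxycycline hyclate at 1 uM final, and incubated 16 hr at 37 C. Viability was measured as ATP content by CellTiter-Glo luminescence.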

In assay [15] the target is Nuclear receptor ROR-gamma (Homo sapiens) (UniProt P51449). Description: qHTS assay to identify small molecule antagonists of the retinoid-related orphan receptor gamma (ROR-gamma) signaling pathway (AID 1159521; active = well fitted curve in the direction sought with a large enough effect in the repeat runs; an effect the other way counts as inactive or inconclusive). Summed up:
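RORγ antagonism is scored from reduced reporter luminescence in Tet-on CHO cells. Induction used 1 uM final doxycycline hyclate for 16 h at 37 C, following a 2 h compound exposure.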

Assay [16] is described as follows: qHTS assay to identify small molecule agonists of the AP-1 signaling pathway - cell viability counter screen (AID 1159525). Also: nearly all actives have a fitted effect of over 55% in size. A digest of the protocol:
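Same-well cytotoxicity counter screen of the Tox21 10K library in ME-180 cells. The readout is ATP-dependent luminescence after 5 h compound treatment. Data are normalised to DMSO and tetra n-octyl ammonium bromide controls.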

Assay [17] in a line: qHTS assay to identify small molecule agonists of the AP-1 signaling pathway (AID 1159526).
The target of assay [18] is Retinoic acid receptor RXR-alpha (Homo sapiens) (UniProt P19793). The assay is described as follows: qHTS assay to identify small molecule agonists of the RXR signaling pathway (AID 1159527). Also: nearly all actives have a fitted effect of over 35% in size. Also: potency is read from the fitted curve at half-maximal effect. Summed up: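 qHTS of the Tox21 10K library in GeneBLAzer RXR-alpha HEK 293T cells carrying a beta-lactamase reporter […]; 16 hr treatment, 9-cis retinoic acid as agonist control, FRET read-out.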
Chain of Retinoic acid receptor RXR-alpha (Homo sapiens) (P19793 whole entry, looked up): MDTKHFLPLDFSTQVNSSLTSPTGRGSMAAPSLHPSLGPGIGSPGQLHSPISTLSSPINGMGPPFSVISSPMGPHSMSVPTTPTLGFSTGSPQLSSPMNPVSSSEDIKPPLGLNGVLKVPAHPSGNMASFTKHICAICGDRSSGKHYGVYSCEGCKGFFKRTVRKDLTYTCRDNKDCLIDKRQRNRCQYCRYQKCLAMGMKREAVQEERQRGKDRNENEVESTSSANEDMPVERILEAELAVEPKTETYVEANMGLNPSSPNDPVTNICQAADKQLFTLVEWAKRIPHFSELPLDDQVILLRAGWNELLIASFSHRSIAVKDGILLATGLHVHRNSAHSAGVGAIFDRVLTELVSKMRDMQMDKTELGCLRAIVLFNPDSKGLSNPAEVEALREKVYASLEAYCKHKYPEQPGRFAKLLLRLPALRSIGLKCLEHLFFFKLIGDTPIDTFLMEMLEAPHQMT

A short description of assay [19]: qHTS assay to identify small molecule agonists of the RXR signaling pathway - cell viability counter screen (AID 1159529; active = well fitted curve in the direction sought with a large enough effect in the repeat runs; an effect the other way counts as inactive or inconclusive). Summed up:
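Cell viability is measured by CellTiter-Glo luminescence, 30 min at room temperature, in wells already read for beta-lactamase. Engineered HEK 293T cells (RXR-alpha-UAS-bla) are dosed 16 hr at 37 C. Tetraoctyl ammonium bromide serves as positive control.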

A short description of assay [20]: qHTS assay to identify small molecule antagonists of the vitamin D receptor (VDR) signaling pathway - cell viability counter screen (AID 743225; active = well fitted curve in the direction sought with a large enough effect in the repeat runs; an effect the other way counts as inactive or inconclusive; also: nearly all actives have a fitted effect of over 50% in size). Summed up: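 Cells (VDR-UAS-bla HEK 293T) are plated, rested 4 h at 37C, dosed with compound and 3 nM final 1-alpha,25-dihydroxy vitamin D3, and incubated 16 h. Viability is taken from CellTiter-Glo luminescence in the reporter wells.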

Molecules are shown by their SMILES. “And” between values parts separate entries of the source, which are not always exact repeats. Equal values may be shown once. Results filed as inconclusive are left out. The source holds several records for some structures; these can differ, active in one and inactive in another. The source made the active and inactive calls. Unless noted, calls follow the shape of the full dose curve.

Chain of Bile acid receptor (Homo sapiens) (Q96RI1 whole entry, looked up): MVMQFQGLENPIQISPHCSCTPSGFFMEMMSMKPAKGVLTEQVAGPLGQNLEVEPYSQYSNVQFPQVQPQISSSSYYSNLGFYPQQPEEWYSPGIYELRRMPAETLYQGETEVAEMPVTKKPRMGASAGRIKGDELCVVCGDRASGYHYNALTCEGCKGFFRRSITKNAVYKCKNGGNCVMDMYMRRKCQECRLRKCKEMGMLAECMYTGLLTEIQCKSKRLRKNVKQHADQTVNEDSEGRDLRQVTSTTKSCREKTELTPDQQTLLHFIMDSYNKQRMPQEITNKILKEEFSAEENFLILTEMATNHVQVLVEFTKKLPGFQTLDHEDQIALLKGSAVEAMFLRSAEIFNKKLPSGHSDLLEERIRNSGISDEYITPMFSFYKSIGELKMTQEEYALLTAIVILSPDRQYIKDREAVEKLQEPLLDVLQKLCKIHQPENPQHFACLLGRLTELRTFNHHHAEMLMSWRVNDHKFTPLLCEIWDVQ

For the compound `CC(=O)OCCOCCOCCOC(C)=O`, the Potency result in [1], in assay [2], in assay [3], in [4], in [5] and in assay [6] was “inactive” in each case. The Potency entry in [7], in assay [8], in assay [9], in [10], in assay [11] and in [13] was “inactive” each time. Besides, the Potency result in assay [14], in assay [15], in assay [16], in assay [17] and in [19] was “inactive” in each case. In [12], the call was inactive. In addition, the Potency result in [18] was “inactive and 12.3 µM (active)”.

`CO[Si](OC)(OC)c1ccccc1`: the Potency entry in assay [1], in [2], in [3], in assay [5], in [7] and in [9] was “inactive” each time. Moreover, the Potency result in [10], in assay [11], in assay [13], in assay [14], in assay [15] and in assay [16] was “inactive” each time. Moreover, the Potency result in assay [17], in [18] and in [19] was “inactive” in each case. Moreover, the result in assay [12] was inactive.

For the compound `c1cnc2cc3c(cc2n1)C1CNCC3C1`, the Potency entry in assay [1], in [2], in assay [3], in assay [4], in [5] and in assay [6] was “inactive” each time. Also, the Potency entry in assay [7], in assay [8], in assay [9], in [10], in [20] and in [11] was “inactive” in each case. The Potency entry in assay [13], in assay [14], in assay [15], in [16], in [17] and in assay [18] was “inactive” throughout. Besides, the Potency entry in [19] was “inactive”. Besides, the compound was classed as inactive in assay [12].

With `NCCCCCC(=O)O`, the Potency entry in assay [2], in [4], in assay [5], in [6], in [7] and in assay [8] was “inactive” in each case. For the same compound, the Potency entry in assay [10], in assay [20], in [11], in assay [13], in assay [14] and in [15] was “inactive” throughout. The Potency result in assay [16], in assay [17], in [18] and in [19] was “inactive” in each case. For the same compound, the result in assay [12] was inactive.

For the compound `CC1=C(C=O)C(C)(C)CC=C1`, the Potency entry in assay [1], in assay [2], in assay [5], in assay [7], in [8] and in assay [10] was “inactive” in each case. The Potency entry in assay [20], in [11], in assay [13], in assay [14], in assay [15] and in assay [16] was “inactive” throughout. In addition, the Potency result in assay [17], in assay [18] and in assay [19] was “inactive” each time. In assay [12], the call was inactive.

For the compound `O=C(O)CCc1ccccc1`, the Potency result in assay [1], in assay [2], in assay [3], in [5], in [7] and in [8] was “inactive” in each case. Further, the Potency result in assay [10], in assay [11], in assay [13], in assay [14], in assay [15] and in assay [16] was “inactive” in each case. The Potency result in assay [17], in assay [18] and in assay [19] was “inactive” each time. In addition, in assay [12], the outcome was inactive.

Turning to `C1COC(NC(C2CC2)C2CC2)=N1`, the Potency entry in assay [1], in assay [2], in assay [3], in assay [5], in assay [7] and in assay [9] was “inactive” each time. The Potency result in assay [10], in assay [20], in assay [11], in assay [13], in [14] and in [15] was “inactive” each time. Further, the Potency result in [16], in assay [17], in assay [18] and in assay [19] was “inactive” in each case. Moreover, the outcome in assay [12] was inactive.

As for `COc1cc(C(=S)N2CCOCC2)ccc1O`, the Potency result in assay [1], in assay [3], in [7], in assay [10], in assay [20] and in assay [11] was “inactive” throughout. The Potency entry in assay [13], in assay [14], in assay [15], in assay [16], in [17] and in [18] was “inactive” throughout. Moreover, in assay [19], the Potency entry is “inactive”. The compound was called inactive in assay [12].

These data come from PubChem BioAssay (Tox21).
